A short description of assay [1]: NCI Yeast Anticancer Drug Screen. Data for the rad50 strain (AID 155).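 Also: 0% = growth of vehicle-only cultures of the same strain.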 The settings on record: S. cerevisiae rad50 strain growth inhibition, hits give high values. In outline:
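Vehicle-treated cultures provide the reference for the growth inhibition reported for compound-exposed, repair-deficient yeast.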

Assay [2] is described as follows: NCI Yeast Anticancer Drug Screen. Data for the mec2-1 strain (AID 157). As to conditions: S. cerevisiae mec2-1 strain, hits give high values. In outline:
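Yeast mec2-1 mutant treated with compound. Readout: growth inhibition vs vehicle controls.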

The nature of assay [3]: NCI Yeast Anticancer Drug Screen. Data for the sgs1 mgt1 strain (AID 161).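 Also: 0% = growth of cultures given vehicle only.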 The settings on record: S. cerevisiae sgs1 mgt1 strain, hits give high values. In outline:
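Inhibition of yeast growth, normalised to vehicle-treated controls, is reported for a strain bearing genetic alterations in DNA damage repair.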

Assay [4] in a line: NCI Yeast Anticancer Drug Screen. Data for the cln2 rad14 strain (AID 165).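 Also: 0% = growth equal to vehicle treated cultures.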 As to conditions: S. cerevisiae cln2 rad14 strain, hits give high values. Summed up: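 cln2 rad14 yeast strain; compound exposure; growth inhibition read vs vehicle controls.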
A short description of assay [5]: NCI Yeast Anticancer Drug Screen. Data for the bub3 strain (AID 167). The settings on record: S. cerevisiae bub3 mutant strain, hits give high values. In outline:
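Mutant yeast screening strain plus compound; vehicle-treated cultures serve as the 0% inhibition reference.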

Assay [6] can be described thus: NCI Yeast Anticancer Drug Screen. Data for the mlh1 rad18 strain (AID 175). As to conditions: S. cerevisiae mlh1 rad18 strain growth inhibition, hits give high values. Summed up:
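Yeast w/ defined DNA-repair lesions; compound exposure; growth vs vehicle controls → % inhibition.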

The mark [7] stands for this setting: at 5.0 µM (retest, dose inferred, filed as 0.5).
[8] abbreviates: at 50.0 µM (retest, dose inferred, filed as 5.0).

The structures appear in SMILES notation. This is part of a sample that, as a whole, favours compounds with a hit. Of some 79,000 tested, about 15% had one in any assay. Values without a mark were called inactive. The source made the active and inactive calls. Rule as the data show it: active = growth inhibition above about 70%; inactive = the rest. *1 amine or outer side, *2 acyl side, *3 side chain or, on linkers, in order; H or OH if unused. Where a SMILES comes first, the peptide text is derived from it. Bridges are numbered along the chain shown (N, C = ends). [ ]: non-standard residue; d: D form. The star is where a group is joined. ξ: configuration not given here. ξOrn(4,5-diOH) = O=C(C(CC(O)C(O)N[*:3])N[*:1])[*:2]; ξhTyr(βξ-OH,γξ-OH) = NC(C(=O)O)C(O)C(O)c1ccc(O)cc1; ξPro(3ξ-OH,4ξ-Me) = CC1CNC(C(=O)O)C1O; X1 = CCCCC/C=C/C/C=C\CCCCCCCC(=O)*; Hyp = O=C(O)[CH]1C[CH](O)CN1

In the case of `COc1ccc2c(N3CCN(C(=O)C(Cl)(Cl)Cl)CC3)cc(C)nc2c1`, the growth inhibition is 2% in assay [1] (setting [7]); 4% in assay [1] (setting [8]); 2.05% in assay [1] (at 50.0 µM); 1% in assay [2] (setting [7]); 0% in assay [2] (setting [8]); 0.2% in assay [2] (at 50.0 µM). In addition, the growth inhibition in assay [3] (setting [7]) is 1%; in assay [3] (setting [8]), 0%; in assay [3] (at 50.0 µM) it was -24.6%; in assay [4] (setting [7]), 0%; in assay [4] (setting [8]), 0%; in assay [4] (at 50.0 µM) it was -2.9%. In addition, the growth inhibition in assay [5] (setting [7]) is 0%; in assay [5] (setting [8]) it was 7%; in assay [5] (at 50.0 µM), -0.5%; in assay [6] (setting [7]) it was 3%; in assay [6] (setting [8]) it was 4%; in assay [6] (at 50.0 µM), 2.75%.
`O=[N+]([O-])c1ccc2c(c1)/C(=C/c1ccc(O)cc1)c1ccccc1-2`: the growth inhibition in assay [1] (setting [7]) was 9%; in assay [1] (setting [8]), 86% (active); in assay [1] (at 50.0 µM), 88.3% (active); in assay [2] (setting [7]), 1%; in assay [2] (setting [8]) it was 82% (active); in assay [2] (at 50.0 µM), 88.8% (active). The growth inhibition is 2% in assay [3] (setting [7]); 82% (active) in assay [3] (setting [8]); 91.3% (active) in assay [3] (at 50.0 µM); -2% in assay [4] (setting [7]); 84% (active) in assay [4] (setting [8]); 86.8% (active) in assay [4] (at 50.0 µM). For the same molecule, the growth inhibition in assay [5] (setting [7]) is -2%; in assay [5] (setting [8]), 85% (active); in assay [5] (at 50.0 µM) it was 88.6% (active); in assay [6] (setting [7]), 6%; in assay [6] (setting [8]), 83% (active); in assay [6] (at 50.0 µM), 88.8% (active).
`COc1ccc2c(c1)CN1C(CCC3c4ccccc4NC31)C2` (stereo not given): the growth inhibition in assay [1] (setting [7]) was -17%; in assay [1] (setting [8]), 16%; in assay [1] (at 50.0 µM), 88.5% (active); in assay [2] (setting [7]), -5%; in assay [2] (setting [8]), 11%; in assay [2] (at 50.0 µM), 72.3% (active). For the same molecule, the growth inhibition in assay [3] (setting [7]) is -5%; in assay [3] (setting [8]), 30%; in assay [3] (at 50.0 µM), 86.7% (active); in assay [4] (setting [7]) it was 26%; in assay [4] (setting [8]) it was 11%; in assay [4] (at 50.0 µM) it was 51.3%. Also, the growth inhibition was -35% in assay [5] (setting [7]); 13% in assay [5] (setting [8]); 61.6% in assay [5] (at 50.0 µM); -12% in assay [6] (setting [7]); 27% in assay [6] (setting [8]); 90.5% (active) in assay [6] (at 50.0 µM).
As for `O=S(=O)(O)CC[S][Sn]([S]CCS(=O)(=O)O)([c]1ccccc1)[c]1ccccc1` (tested in a mixture with another compound), the growth inhibition in assay [1] (setting [7]) was 84% (active); in assay [1] (setting [8]), 98% (active); in assay [1] (at 50.0 µM), 71.9% (active); in assay [2] (setting [7]), 48%; in assay [2] (setting [8]), 98% (active); in assay [2] (at 50.0 µM), 83.2% (active). Besides, the growth inhibition in assay [3] (setting [7]) was 92% (active); in assay [3] (setting [8]), 97% (active); in assay [3] (at 50.0 µM), 88.6% (active); in assay [4] (setting [7]) it was 28%; in assay [4] (setting [8]) it was 94% (active); in assay [4] (at 50.0 µM) it was 79.8% (active). Further, the growth inhibition was 59% in assay [5] (setting [7]); 97% (active) in assay [5] (setting [8]); 86.2% (active) in assay [5] (at 50.0 µM); 94% (active) in assay [6] (setting [7]); 96% (active) in assay [6] (setting [8]); 90.7% (active) in assay [6] (at 50.0 µM).
With `Cc1ccc(C2(O)CCN(Cc3ccccc3)CC2)cc1`, the growth inhibition was 30% in assay [1] (setting [7]); 85% (active) in assay [1] (setting [8]); 56.5% in assay [1] (at 50.0 µM); 39% in assay [2] (setting [7]); 99% (active) in assay [2] (setting [8]); 8.3% in assay [2] (at 50.0 µM). For the same molecule, the growth inhibition is 47% in assay [3] (setting [7]); 72% (active) in assay [3] (setting [8]); 70% (active) in assay [3] (at 50.0 µM); 75% (active) in assay [4] (setting [7]); 89% (active) in assay [4] (setting [8]); 61.8% in assay [4] (at 50.0 µM). In addition, the growth inhibition in assay [5] (setting [7]) was 64%; in assay [5] (setting [8]) it was 81% (active); in assay [5] (at 50.0 µM), 41%; in assay [6] (setting [7]), 37%; in assay [6] (setting [8]), 98% (active); in assay [6] (at 50.0 µM) it was 47%.
With `CCCCC/C=C/C/C=C\CCCCCCCC(=O)NC1CC(O)C(O)NC(=O)C2C(O)C(C)CN2C(=O)C(C(C)O)NC(=O)C(C(O)C(O)c2ccc(O)cc2)NC(=O)C2CC(O)CN2C(=O)C(C(C)O)NC1=O` (stereo not drawn) (X1-[ξOrn(4,5-diOH)]T[Hyp][ξhTyr(βξ-OH,γξ-OH)]T[ξPro(3ξ-OH,4ξ-Me)]; lactam 1-C; configuration not given here), the growth inhibition is 3% in assay [1] (setting [7]); 93% (active) in assay [1] (setting [8]); 89% (active) in assay [1] (at 50.0 µM); 51% in assay [2] (setting [7]); 98% (active) in assay [2] (setting [8]); 90.8% (active) in assay [2] (at 50.0 µM). For the same molecule, the growth inhibition in assay [3] (setting [7]) was 51%; in assay [3] (setting [8]), 93% (active); in assay [3] (at 50.0 µM), 90.3% (active); in assay [4] (setting [7]), 9%; in assay [4] (setting [8]), 95% (active); in assay [4] (at 50.0 µM) it was 83.8% (active). In addition, the growth inhibition in assay [5] (setting [7]) was 11%; in assay [5] (setting [8]) it was 97% (active); in assay [5] (at 50.0 µM), 89.9% (active); in assay [6] (setting [7]), 40%; in assay [6] (setting [8]) it was 96% (active); in assay [6] (at 50.0 µM) it was 88.6% (active).
With `S=C(NCCc1ccccc1)N/N=C/c1ccc(Cl)cc1`, the growth inhibition in assay [1] (setting [7]) was 52%; in assay [1] (setting [8]) it was 57%; in assay [1] (at 50.0 µM) it was 85.7% (active); in assay [2] (setting [7]), 36%; in assay [2] (setting [8]), 54%; in assay [2] (at 50.0 µM), 74.3% (active). The growth inhibition in assay [3] (setting [7]) was 54%; in assay [3] (setting [8]), 61%; in assay [3] (at 50.0 µM) it was 83.5% (active); in assay [4] (setting [7]), 34%; in assay [4] (setting [8]), 45%; in assay [4] (at 50.0 µM) it was 83% (active). The growth inhibition in assay [5] (setting [7]) was 52%; in assay [5] (setting [8]), 65%; in assay [5] (at 50.0 µM) it was 85.6% (active); in assay [6] (setting [7]) it was 61%; in assay [6] (setting [8]), 67%; in assay [6] (at 50.0 µM), 80.9% (active).
Turning to `O=C(O)CCC12CCCCC1=NC1(CCCCC1)NC2=O` (stereo not given), the growth inhibition in assay [1] (setting [7]) is 2%; in assay [1] (setting [8]), 6%; in assay [1] (at 50.0 µM), 10.6%; in assay [2] (setting [7]), -2%; in assay [2] (setting [8]), -1%; in assay [2] (at 50.0 µM) it was 44.6%. Also, the growth inhibition was 3% in assay [3] (setting [7]); 4% in assay [3] (setting [8]); 72.7% (active) in assay [3] (at 50.0 µM); 4% in assay [4] (setting [7]); 3% in assay [4] (setting [8]); 18.1% in assay [4] (at 50.0 µM). For the same molecule, the growth inhibition in assay [5] (setting [7]) was 1%; in assay [5] (setting [8]), 2%; in assay [5] (at 50.0 µM), 67%; in assay [6] (setting [7]), 1%; in assay [6] (setting [8]), 7%; in assay [6] (at 50.0 µM), 55.6%.
With `CC(C)=CCc1c(O)cc(O)c2c1OC(c1ccc(O)cc1)C(O)C2=O` (stereo not given), the growth inhibition in assay [1] (setting [7]) is -9%; in assay [1] (setting [8]), 98% (active); in assay [1] (at 50.0 µM), 93.2% (active); in assay [2] (setting [7]) it was 1%; in assay [2] (setting [8]) it was 99% (active); in assay [2] (at 50.0 µM), 94% (active). Moreover, the growth inhibition in assay [3] (setting [7]) is -4%; in assay [3] (setting [8]), 99% (active); in assay [3] (at 50.0 µM), 93.8% (active); in assay [4] (setting [7]), 20%; in assay [4] (setting [8]), 99% (active); in assay [4] (at 50.0 µM), 91.5% (active). The growth inhibition was 5% in assay [5] (setting [7]); 99% (active) in assay [5] (setting [8]); 92% (active) in assay [5] (at 50.0 µM); -2% in assay [6] (setting [7]); 99% (active) in assay [6] (setting [8]); 92.5% (active) in assay [6] (at 50.0 µM).
For `COc1ccc(-n2c3c(c4c(N)ncnc42)CCCC3)cc1`, the growth inhibition in assay [1] (setting [7]) is -2%; in assay [1] (setting [8]), -4%; in assay [1] (at 50.0 µM), -21.3%; in assay [2] (setting [7]), -12%; in assay [2] (setting [8]), -3%; in assay [2] (at 50.0 µM), -7.3%. Also, the growth inhibition in assay [3] (setting [7]) was 11%; in assay [3] (setting [8]), -3%; in assay [3] (at 50.0 µM), -13%; in assay [4] (setting [7]), -11%; in assay [4] (setting [8]), 43%; in assay [4] (at 50.0 µM), -33%. The growth inhibition in assay [5] (setting [7]) was -2%; in assay [5] (setting [8]), -13%; in assay [5] (at 50.0 µM), -69.2%; in assay [6] (setting [7]) it was 2%; in assay [6] (setting [8]), -13%; in assay [6] (at 50.0 µM) it was -16.4%.
